High-throughput results from PubChem BioAssay.
Many of the other results were omitted from the sample, so hits are more common in it than they were.
Dicer inh: human Dicer pre-microRNA cleavage inhibition. Q9UPY3. cat-ELCCA pre-miR-21 Dicer processing, chemiluminescence; stronger effect = higher value. z-score at 25 µM. hit rate 6% among 47,000. AID 1347074; in the data active = z-score above about 3, passing the limit was not always enough;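 note: plate controls were vehicle for no effect and no enzyme for full effect; higher signal means more uncleaved substrate so more Dicer inhibition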
* hit, by the source's call.

SMILES	Dicer inh
CCCNC(=O)c1nn2c(c1Br)NC(c1cccs1)CC2C(F)(F)F (centres undefined)	-0.29
Nc1nc(-c2cccnc2)nn1C(=O)c1ccc(Cl)cc1	-0.49
CCCc1cc(=O)n2[nH]c(SC)nc2n1	-0.05
COC(=O)c1cc([N+](=O)[O-])nn1Cc1ccccc1	1.45
COc1ccccc1Nc1n[nH]c(=S)s1	-0.72
CCCN1C(=O)C2(/C(=C(/O)c3ccc(OCC)cc3)C(=O)C(=O)N2CCOC)c2ccccc21 (centres undefined)	1.05
COc1ccc(S(=O)(=O)N2CCN(S(=O)(=O)c3ccc4ccccc4c3)CC2)cc1	1.15
COC(=O)Cn1cc(C(=O)c2ccccc2)c2ccccc21	3.61*
COCCOC(=O)C1=C(C)Nc2nc3ccccc3n2C1c1cccc(C)c1 (centres undefined)	-5.48
CCOC(=O)C1=C(C)Nc2nc3ccccc3n2C1c1sccc1C (centres undefined)	-0.78
Cc1ccc(C)c(C(=O)CC2(O)C(=O)Nc3ccccc32)c1 (centres undefined)	1.65
O=C1ON=C(CSc2ccccc2)/C1=C/c1ccccc1	0.83
c1ccc(-c2nnc3sc(-c4cccs4)nn23)cc1	-0.93
COCCOC(=O)c1c(C)oc2ccc(OC(C)C(=O)OC)cc12 (centres undefined)	0.87
COc1cc(S(=O)(=O)N2CCC(C)CC2)ccc1Cl	-0.36
CCCOc1ccc(Oc2nc(NCC)nc(N(C)C)n2)nn1	1.22
COc1ccc(Cl)cc1NS(=O)(=O)c1ccc(F)cc1	1.62
Cn1c(NCc2ccc3c(c2)OCO3)nc2c1c(=O)n(Cc1ccccc1F)c(=O)n2C	-2
CSCCC(Nc1ncnc2c1oc1ccccc12)C(=O)O (centres undefined)	0.26
CC1(C)Cc2c(sc3ncn4nc(-c5ccncc5)nc4c23)C(C)(C)N1	0.58
O=C1/C(=C/c2c(F)c(F)c(F)c(F)c2F)SC(=S)N1/N=C/c1ccc(Cl)cc1Cl	11.7*
O=C(CSc1nc2ccccc2nc1N1CCCC1)N1CCN(C2CCCCC2)CC1	3.01*
Fc1cccc(Cl)c1CSC1=NCCN1	0.46
Fc1ccc(-c2nc3c4c5c(sc4ncn3n2)CCCC5)cc1	3.95*
CCCc1cc(=O)[nH]c(SCc2ccc(Cl)cc2)n1	-3.47
SMILES	Dicer inh
Cc1ccc2oc3c(c(=O)c2c1)C(c1ccccc1F)N(Cc1ccc2c(c1)OCO2)C3=O (centres undefined)	0.29
O=C(OCc1ccccc1)c1cnc(Sc2ccccn2)nc1C(F)(F)F	-0.3
O=C1OC(c2ccc(Cl)cc2)=N/C1=C/c1cccc([N+](=O)[O-])c1	3.63*
Nc1sc(-c2ccccc2)cc1-c1n[nH]c(=S)n1Cc1ccccc1	-8.86
COc1ccc(COC(=O)C2=C(C)NC3=C(C(=O)CC(C)(C)C3)C2c2ccc(OC)cc2)cc1 (centres undefined)	3.48*
CCOC(=O)C1=C(C)Nc2nnnn2C1c1ccc(OC)c(OC)c1 (centres undefined)	1.59
CCC1SC2=NC(C)=C(C(=O)OC)C(c3ccc(OC(C)=O)c(OC)c3)N2C1=O (centres undefined)	0.53
Cc1c(C(=O)/C=C/N(C)C)sc(=S)n1CCc1ccc(Cl)cc1	3.19*
O=C(O)CCC(=O)Nc1ccc(C(=O)O)c(O)c1	6.1*
Cc1sc(NC(=O)CN2CCc3ccccc32)c(C#N)c1C	0.56
FC(F)(F)c1ccnc(N/N=C/c2ccc(Cl)cc2Cl)n1	0.35
Cc1ccnc(Nc2nc(-c3c(C)nc4ccccn34)cs2)c1	3.09*
Cn1c(=O)c2c(nc(CN3CCCCC3)n2CCN2CCOCC2)n(C)c1=O	-2.24
Cc1ccc(S(=O)(=O)NCCCCCC(=O)O)cc1	-0.2
COc1cccc2c1OC(CCSC)N1N=C(c3cc(C)ccc3O)CC21 (centres undefined)	-0.7
CCOC(=O)c1nn(-c2ccccc2)c(=O)c2c(N)c(C#N)c(-c3ccccc3)cc12	-1.18
CC(CCC(=O)Nc1nccs1)C(=O)O (centres undefined)	-0.49
O=C(CC(Sc1ccc(Cl)cc1Cl)c1ccccc1)c1ccc(F)cc1 (centres undefined)	-0.89
Cc1nnc(SCC(=O)Nc2ccc(F)c(Cl)c2)s1	-0.78
CN(C)/C=N/NS(=O)(=O)c1ccccc1	-0.67
COC(=O)c1cc(Cl)ccc1Oc1ccc([N+](=O)[O-])c(Oc2ccc(Cl)cc2C(=O)OC)n1	-0.75
C/C(=N\O)C(C)(C)Nc1ccc2c(c1)OCO2	-1.63
CC12CCC3c4ccc(N)cc4CCC3C1CCC2=O (centres undefined)	2.34
CN(CCOC(=O)c1cc2ccccc2o1)C(C)(C)C	2.67
CN(C)CCNC(=O)COc1cc(-c2ccccc2)nc2ccccc12	-0.32
SMILES	Dicer inh
O=S(=O)(Nc1ccccc1)c1ccc(-c2ccc(S(=O)(=O)Nc3ccccc3)cc2)cc1	-0.35
Cc1ccc(N2C(=O)c3oc4ccccc4c(=O)c3C2c2cccc(O)c2)nc1 (centres undefined)	1.12
COc1cccc(C(Nc2cc(C)ccn2)c2ccc3ccc(C)nc3c2O)c1 (centres undefined)	6.83*
O[C@@H]1C2C3CC4C5C3C1C(c1ccccc1)(C42)[C@H]5O (some centres undefined)	-0.82
O=C(O)c1cnn2c1NC(c1ccc(Br)cc1)CC2C(F)(F)F (centres undefined)	2.57
O=C(c1ccc(Cl)cc1)c1c(Cl)cc(CO)cc1Cl	0.15
O=C1CC(c2cccc(Cl)c2)Cc2c1cnc1[nH]n(-c3ccccc3)c(=O)c21 (centres undefined)	0.44
NC(=O)Cc1nc(-c2ccc(Br)cc2)cs1	3.22*
